Test results as given in PubChem BioAssay (NCATS).
Records with an inconclusive call do not appear. Entries that show only a call come without a potency. Calls of active or inactive are those of the source. The call rests on the fitted dose curve; in most records, active means well fitted inhibition curve with a large enough effect; inconclusive means small, poorly fitted or top-dose-only effect; inactive means flat fitted curve, though single readings scatter.

Each compound was assayed on Zika virus NS2B-NS3 protease (assay: Primary screen GU AMC qHTS for Zika virus inhibitors (AID 1347154; further: nearly all actives have a fitted effect of over 70% in size)). Conditions: Zika NS2B-NS3 unlinked protease, AMC fluorogenic substrate; series mostly up to 54.1 µM.
Summary of the method: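 Fluorogenic AMC-substrate cleavage by noncovalent NS2B-NS3 protease complex (25 nM, pH 8.0 Tris buffer with Tween 20) followed for 15 minutes at room temperature (~20% conversion). Percent inhibition from ex340/em450 signal change, fitted by 4-parameter Hill equation.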

SMILES	Potency
COc1ccc(C=CC(=O)Nc2ccccc2C(=O)O)cc1OC	inactive
CC(C)c1c(C(=O)Nc2ccccc2)c(-c2ccccc2)c(-c2ccc(F)cc2)n1CC[C@H](O)C[C@@H](O)CC(=O)O	inactive
Cc1cn([C@@H]2C[C@@H](O)[C@H](CO)O2)c(=O)[nH]c1=O	inactive
CCC(=C(c1ccc(O)cc1)c1ccc(OCCNC)cc1)c1ccccc1	inactive
C#CCN(C)CC1=Cc2ccccc2Oc2ccccc21	inactive
COc1ccc(-c2oc3c(CC=C(C)C)c(O)cc(O)c3c(=O)c2O)cc1	inactive
O=C(NC[C@H](O)CO)c1ccncc1Nc1ccc(I)cc1F	inactive
Cc1ccc(NC(=O)c2ccc(CN3CCN(C)CC3)cc2)cc1Nc1nc(-c2cccnc2)cs1	inactive
CCCCC[C@H](O)C=C[C@H]1[C@H](O)CC(=O)[C@H]1CC=CCCCC(=O)O	inactive
NC(=O)c1ncn([C@@H]2O[C@H](CO)[C@@H](O)[C@@H]2O)n1	inactive
CN(C)CCN(Cc1ccc(Cl)cc1)c1ccccn1	inactive
NCc1c[nH]c(=S)n1[C@H]1CCc2c(F)cc(F)cc2C1	inactive
CN(C)c1ccccc1CN1CCCN(Cc2ccccc2N(C)C)C1c1ccncc1	inactive
O=C1C(CCC(O)c2ccc(F)cc2)C(c2ccc(O)cc2)N1c1ccc(F)cc1 (stereo unspecified)	inactive
CN1CC(=O)N2C(Cc3c([nH]c4ccccc34)[C@H]2c2ccc3c(c2)OCO3)C1=O (stereo partly specified)	inactive
CCOC(=O)N1c2ccc(C(F)(F)F)cc2[C@@H](N(Cc2cc(C(F)(F)F)cc(C(F)(F)F)c2)C(=O)OC)C[C@H]1CC	inactive
O=C1CCCC(=O)C1C(=O)c1ccc(C(F)(F)F)cc1[N+](=O)[O-]	inactive
CC[C@@H]([C@H](C)O)n1ncn(-c2ccc(N3CCN(c4ccc(OCC5CO[C@@](Cn6cncn6)(c6ccc(F)cc6F)C5)cc4)CC3)cc2)c1=O (stereo partly specified)	inactive

SMILES	Potency
CC[C@H](C)C(=O)O[C@H]1C[C@H](O)C=C2C=C[C@H](C)[C@H](CC[C@@H](O)C[C@@H](O)CC(=O)O)[C@H]21	inactive
O=C(O)C1=CO[C@@H](O[C@@H]2O[C@H](CO)[C@H](O)[C@H](O)[C@H]2O)[C@@H]2C(CO)=CC[C@H]12	inactive
Cc1cccc(Nc2nc(N[C@@H]3CCCC[C@H]3N)ncc2C(N)=O)c1	inactive
C[C@]12CC[C@@H]3c4ccc(O)cc4CC[C@H]3[C@H]1[C@@H](O)[C@@H](O)[C@H]2O	inactive
COc1cc(F)c(C(C)C)cc1-c1ccc(C(F)(F)F)cc1CN1C(=O)O[C@H](c2cc(C(F)(F)F)cc(C(F)(F)F)c2)[C@@H]1C	inactive
O=C(NCCCCN1CCOCC1)c1cc2ccccc2o1	inactive
CN(C)CCOc1ccc(C(=C(CCCl)c2ccccc2)c2ccccc2)cc1	inactive
CC(O)=C(C#N)C(=O)Nc1ccc(C(F)(F)F)cc1	inactive
CC(=O)OCC(=O)[C@@]1(O)CC[C@H]2[C@@H]3CCC4=CC(=O)C=C[C@]4(C)[C@@H]3[C@@H](O)C[C@@]21C	inactive
C#C[C@]1(O)CC[C@H]2[C@H]3CCc4cc(OC)ccc4[C@H]3CC[C@@]21C	inactive
CNC(=O)c1cc(COc2nnc(Nc3ccc(Cl)cc3)c3ccoc23)ccn1	inactive
COc1ccnc(CS(=O)c2nc3ccc(OC(F)F)cc3[nH]2)c1OC (stereo unspecified)	inactive
CC(NCCc1ccc(O)cc1)C(O)c1ccc(O)cc1 (stereo unspecified)	inactive
COc1c(C)cnc(Cn2cnc3c(Cl)nc(N)nc32)c1C	inactive
OC[C@H]1O[C@@H](Oc2ccc(O)cc2)[C@H](O)[C@@H](O)[C@H]1O	inactive
O=C(O)C1=CC(O)C(O)[C@H](O)C1 (stereo partly specified)	inactive
C[C@H]1[C@H](O)O[C@@H]2O[C@@]3(C)CC[C@@H]4[C@H](C)CC[C@@H]1[C@@]24OO3	inactive
C=CCc1cccc(C=NNC(=O)CN2CCN(Cc3ccccc3)CC2)c1O	inactive
